Source: PubChem
Cruzain Triton: cruzain (T. cruzi) inhibition with detergent; Potency, µM, usual class: inhibitors; purified cruzain, Z-FR-AMC fluorescence, 0.01% Triton; P25779; 0.43% of 200,000 active; further: nearly all actives have a fitted effect of over 40% in size
Target sequence (P25779 123-467 limits assumed): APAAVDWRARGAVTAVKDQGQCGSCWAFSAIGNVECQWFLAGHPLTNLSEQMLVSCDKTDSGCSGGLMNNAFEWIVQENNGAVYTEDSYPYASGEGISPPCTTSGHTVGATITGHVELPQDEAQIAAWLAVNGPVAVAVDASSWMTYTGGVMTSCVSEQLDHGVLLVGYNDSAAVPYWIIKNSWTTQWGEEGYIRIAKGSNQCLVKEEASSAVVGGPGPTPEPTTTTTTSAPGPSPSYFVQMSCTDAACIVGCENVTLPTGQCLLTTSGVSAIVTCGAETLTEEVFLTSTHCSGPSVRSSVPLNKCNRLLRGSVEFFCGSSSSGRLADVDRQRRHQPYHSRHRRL
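Steps: dispense cruzain (1.5 nM final) in acetate buffer pH 5.5 with DTT and 0.01% Triton X-100; pin-transfer compounds; incubate 15 min RT; add Z-FR-AMC (2 uM final); read fluorescence every 30 s, using the 60 s intensity change.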
Cruzain noTriton: cruzain (T. cruzi) inhibition without detergent. Potency, µM, usual class: inhibitors. 2.3% of 200,000 active. AID 1476. purified cruzain, Z-FR-AMC fluorescence, no detergent. P25779; further: nearly all actives have a fitted effect of over 40% in size
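Detergent-free condition (0.00005% Triton X-100) in acetate buffer pH 5.5 with DTT. 1.5 nM enzyme and compound were pre-mixed 15 min, then 2 uM Z-FR-AMC substrate added; reaction progress from fluorescence change between first and third reads (60 s).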
Large screens that a line does not name were inactive. Rows were chosen to be rich in hits. Some 2.4% of all compounds tested hit in one or more screens of this group. The call rests on the fitted dose curve; in most records, active means well fitted curve in the direction sought with a large enough effect; inconclusive means small, poorly fitted or top-dose-only effect, or another doubt; inactive means no such curve, though single readings can be large; an effect the other way counts as inactive or inconclusive.

Cc1cccc(NC(=O)CSc2nnc([C@@H](N)Cc3c[nH]c4ccccc34)o2)c1C	Cruzain Triton 12.6µM, Cruzain noTriton 12.6µM
O=C(c1ccc2c(c1)N(Cc1ccc(Cl)cc1)C(=O)c1ccccc1S2(=O)=O)N1CCC(Cc2ccccc2)CC1	Cruzain noTriton 13µM
Cc1cccc(NC(=O)C2CCN(S(=O)(=O)c3cccc4nsnc34)CC2)c1C	none
CC(C)[C@]1(NC(=O)[C@@H]2C=C3c4cccc5[nH]cc(c45)C[C@H]3N(C)C2)O[C@@]2(O)C3CCCN3C(=O)[C@H](Cc3ccccc3)N2C1=O (stereo not given in full)	none
O=c1c[n+](CCCC[n+]2cc(=O)o[nH]2)[nH]o1	none
Cc1ccc(-n2c(SCC(=O)NCc3ccc(F)cc3)nc3c([nH]c4ccccc43)c2=O)cc1	Cruzain noTriton 16µM
Cc1cc(C2=NNC(=NC3CC3)SC2)c(C)n1-c1ccccc1F	Cruzain noTriton inconclusive
COc1ccc(Oc2coc3cc(OC(=O)c4cccs4)ccc3c2=O)cc1	none
COc1ccc(C=Nc2c(O)ccc3ccccc23)cc1OC	none
COc1ccc(-c2cc(C3CC3)nc3sc(C#N)c(N)c23)cc1	none
O=C(Nc1ccc2nc(SCC(=O)N3CCc4ccccc43)sc2c1)c1cccc(Cl)c1	Cruzain noTriton inconclusive
COc1ccc(NC(=O)Cn2c(=O)n(Cc3nc(-c4ccccc4)no3)c(=O)c3cc4c(cc32)OCO4)c(OC)c1	none
CCCCOC(=O)c1c(C)oc2c1cc(NS(=O)(=O)c1cc(OC)ccc1OC)c1ccccc12	Cruzain noTriton 12.6µM
CC(=O)c1ccc(NC(=O)c2nc(-c3ccccc3)n(-c3ccc(Cl)cc3)n2)cc1	Cruzain noTriton 13µM
CCCC(=O)Nc1nc(C)c(-c2csc(Nc3ccc(Cl)cc3)n2)s1	Cruzain noTriton 13µM
COc1ccc(OC)c(NS(=O)(=O)c2ccc(N3CCCCS3(=O)=O)cc2)c1	none
COc1ccc(-c2noc(-c3cccnc3N3CCN(c4ccc(OC)cc4)CC3)n2)cc1	none
CCOc1ccc(-c2cc(C(=O)NCCc3ccc(C)cc3)c3ccccc3n2)cc1	Cruzain noTriton inconclusive
O=C(Nc1cccc(F)c1)C1CC(=O)N(c2ccc(Br)cc2)C1 (stereo not given)	none
CCSc1nnc(NC(=O)COc2ccccc2)s1	Cruzain noTriton inconclusive
Cc1ccc(NC(=O)CSc2nn(-c3ccc(Cl)cc3)c(=S)s2)cc1S(=O)(=O)N(C)C	Cruzain noTriton inconclusive
CC(C)CCNC(=O)c1cn(C)c2ccc(S(=O)(=O)N3CCOCC3)cc2c1=O	none
CN(C)S(=O)(=O)N1CCC(n2cnc3cccnc32)CC1	none
COc1ccc(-c2csc(N(CC3CCCO3)C(=O)c3ccc(C)cc3)n2)cc1 (stereo not given)	Cruzain noTriton 20µM
O=C(Nc1nc(-c2cc3ccccc3oc2=O)cs1)c1ccco1	none
CCOc1ccc(C2CC(=O)c3c([nH]c(C(=O)OCC4CCCCC4)c3C)C2)cc1 (stereo not given)	none
COc1ccc(N2CCN(S(=O)(=O)c3ccc(F)c(C(=O)Nc4ccccc4Cl)c3)CC2)cc1	none
COC(=O)/C=C1\S/C(=N/N=C/c2ccccc2)NC1=O	none
O=C(Nc1nc2ccccc2s1)c1cc2c(s1)-c1ccccc1OC2	Cruzain noTriton 13µM
Cc1ccc(CCNC(=O)c2nn(C)c3c2CSc2ccccc2-3)cc1	none
O=C(COC(=O)c1ccc2ccccc2c1)Nc1ncc(C(F)(F)F)cc1Cl	none
O=C(NCCC1=CCCCC1)c1ccc2c(c1)sc1nc(-c3ccc(F)cc3)cn12	none
O=C(COc1cc(Cl)c(Cl)cc1Cl)NC(=O)Nc1ccc2c(c1)OCCO2	Cruzain noTriton 20µM
Cc1cccc(N2CCN(C(=O)Nc3cn(CC(C)C)c(=O)c4ccccc34)CC2)c1C	none
C=C(C)CN=C1NN=C(c2cc(C)n(-c3ccc(C)cc3)c2C)CS1	Cruzain noTriton 7.94µM
COc1ccc(NC(=O)CSC2=Nc3ccccc3N=C(c3ccc(F)cc3)C2)cc1OC	none
COc1cc(Cl)c(C)cc1Nc1c2c(nc3ccccc13)CCC2	none
CCOC(=O)C1CCCN(C(=O)c2ccc([N+](=O)[O-])c(C)c2)C1 (stereo not given)	none
COc1ccccc1-c1nnc(Nc2nc3c(OC)cccc3s2)o1	Cruzain Triton inconclusive, Cruzain noTriton 32µM
COc1ccc(S(=O)(=O)Nc2ccccc2C(=O)Nc2nc(-c3ccc(F)cc3)cs2)cc1OC	Cruzain noTriton 20µM
Cc1ccc2cc3cc(C(=O)N4CCN(c5ccccc5)CC4)oc3nc2c1	none
COC(=O)CSc1nc2ccc(NC(=O)CSc3nnnn3Cc3ccccc3)cc2s1	none
CN(C)c1cccc(C(=O)OC(C(=O)Nc2ccc(Cl)cc2C(F)(F)F)c2ccccc2)c1 (stereo not given)	Cruzain noTriton inconclusive
N#Cc1sc2nc(-c3cccs3)cc(-c3ccc(Cl)cc3)c2c1N	Cruzain noTriton 13µM
O=C(N/N=C/c1ccccc1[N+](=O)[O-])c1ccc(COc2ccccc2-c2ccccc2)cc1	Cruzain noTriton 12.6µM
Cc1ccc(N2CCN(c3nc4ccc(C(=O)c5ccccc5)cc4n4cnnc34)CC2)c(C)c1	none
CC(C)c1ccc(OCC(=O)Nc2c(Cl)ccc3nsnc23)cc1	none
O=c1cnc2cnc(N3CCNCC3)nc2n1Cc1ccc(F)cc1	none
CC(C)(C)c1ccc(C(=O)Nc2nonc2-c2nc3ccccc3[nH]2)cc1	Cruzain noTriton 3.2µM
